Experimental data taken from PubChem BioAssay (NCI).
Several values for one entry are separate records, joined by “and”; a condition that tells them apart may be missing. Equal values may be shown once. Compounds without any hit were thinned out: in the full panel of roughly 83,000, 20% have a hit.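 A percent growth of 40 corresponds to 60% growth inhibition; 0 means no net growth; -100 means all cells died. Active threshold: below 10.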 Activity calls are given as the source filed them.

Legend:
Assay in all cases: NCI-60 one-dose screen, 48 h (100 = growth as untreated, 0 = no growth, -100 = all killed)
Conditions in all cases: 10 µM unless noted
[1] = test system: SK-MEL-2 melanoma
[2] = test system: EKVX NSCLC
[3] = test system: SN12C renal
[4] = test system: UO-31 renal
[5] = test system: TK-10 renal
[6] = test system: ACHN renal
[7] = test system: CAKI-1 renal
[8] = test system: A498 renal
[9] = test system: CCRF-CEM leukemia
[10] = test system: SR leukemia
[11] = test system: RPMI-8226 leukemia
[12] = test system: OVCAR-8 ovarian
[13] = test system: OVCAR-5 ovarian
[14] = test system: OVCAR-4 ovarian
[15] = test system: SK-OV-3 ovarian
[16] = test system: OVCAR-3 ovarian
[17] = test system: HS 578T breast
[18] = test system: MOLT-4 leukemia
[19] = test system: IGROV1 ovarian
[20] = test system: HL-60(TB) leukemia

Measured: growth

CN(C)c1ccc(C=C2C(=O)NC(=O)NC2=O)cc1
inactive: [1] 105% | [2] 92.4% | [3] 77.5% | [4] 92.9% | [5] 109% | [6] 89.3% | [7] 78.9% | [8] 58.2% | [9] 115% | [10] 107% | [11] 131% | [12] 98.5% | [13] 77.9% | [14] 116% | [15] 109% | [16] 95.8% | [17] 91.7%

CC1=C2[C@H]3OC(=O)[C@@H](C)[C@@H]3CC[C@@]2(C)C=CC1=O
active: [1] -0.59%
inactive: [2] 121% | [3] 100% | [4] 99.2% | [5] 107% | [6] 95.7% | [7] 112% | [8] 125% | [9] 94.6% | [18] 104% | [10] 114% | [11] 91% | [12] 116% | [13] 90.7% | [15] 122% | [16] 129% | [17] 108%

CCCn1cc2c3c(cccc31)[C@H]1C[C@@H](C)CN(C)[C@@H]1C2
inactive: [1] 134% | [2] 94.9% | [3] 81.6% | [4] 36.1% | [5] 96.8% | [6] 94.6% | [7] 83.8% | [8] 71.3% | [9] 86.9% | [18] 77.6% | [10] 71.4% | [11] 48.4% | [12] 89.1% | [13] 84.4% | [14] 80.6% | [15] 87.9% | [19] 35.1% | [16] 84.4% | [17] 83.6%

O=[N+]([O-])c1ccc(OCc2ccc(S(=O)(=O)F)c(Cl)c2)c(Cl)c1
inactive: [1] 88.7% | [2] 112% | [3] 97.7% | [4] 70% | [5] 102% | [6] 92.7% | [7] 102% | [8] 95.6% | [9] 87.9% | [18] 68.2% | [10] 87.5% | [11] 97.8% | [12] 105% | [13] 99% | [14] 102% | [15] 107% | [19] 100% | [16] 112% | [17] 95.4%

Nc1ccc(P(=O)(O)O)cc1
inactive: [1] 120% and 99.4% | [2] 95.7% | [3] 103% and 101% | [4] 90.8% and 91.8% | [5] 119% and 97.4% | [6] 98.7% and 105% | [7] 102% and 99.5% | [8] 105% and 108% | [9] 97.5% and 95.4% | [18] 110% and 112% | [10] 108% and 115% | [11] 97.8% and 104% | [12] 101% and 98.4% | [13] 97.6% and 99.8% | [14] 90.7% | [15] 104% and 108% | [19] 97.9% and 111% | [16] 107% and 110% | [17] 110%

CCCCCCCCCCCCCCCC[n+]1ccccc1
active: [1] -83.3% and -80.1% | [2] -47.9% and -2.17% | [3] -37.9% and -29.2% | [5] -74.4% | [6] -23.8% and 7.44% | [7] -16.1% and -34.4% | [8] -18.7% and -7.63% | [9] -69% and -43.7% | [18] -61.5% and -64.2% | [10] -32.3% and -40.4% | [11] -67.1% and -42.5% | [12] -72.2% and -41.8% | [13] -45.6% and -15% | [14] -5.49% and -2.49% | [15] -43% and -22.4% | [19] -73% and -60.1% | [16] -70.9% and -51% | [17] -26.3% and -12.5%
-28% (active) and 11.7% (inactive): [4]

C[C@@]12CCCc3coc(c31)C(=O)c1cc3c(cc12)C(=O)C1=C(NCCS1(=O)=O)C3=O
inactive: [2] 11.1% | [4] 35.7% | [5] 28.2% | [6] 30.6% | [7] 10.5% | [8] 35.3%
active: [1] -41.3% | [3] -79.3% | [9] -28.7% | [18] -31.5% | [10] -13.3% | [11] -30.4% | [12] -13.1% | [13] -28.3% | [14] -89.3% | [15] -12.6% | [16] -47.2% | [17] -12.3%

ClC1OC(Cl)(Cl)C(Cl)(Cl)OC1(Cl)Cl (configuration not stated)
inactive: [1] 113% | [2] 100% | [3] 95.1% | [4] 81.4% | [5] 107% | [6] 99.7% | [7] 99% | [8] 131% | [20] 125% | [18] 97.1% | [10] 95% | [12] 101% | [13] 93.4% | [15] 111% | [16] 110% | [17] 135%

O=Cc1cn(Cc2ccccc2)c2ccccc12
inactive: [1] 27.1% | [2] 120% | [3] 98.1% | [4] 55.6% | [5] 25.1% | [6] 91.3% | [7] 21.9% | [9] 104% | [18] 99.8% | [10] 93% | [11] 61.2% | [12] 85.8% | [14] 55.1% | [15] 61.4% | [16] 68.6% | [17] 150%
active: [8] -92.7% | [13] -20.3% | [19] -21.4%

N#CC(C#N)=Cc1cccc(F)c1
inactive: [1] 112% | [2] 102% | [3] 101% | [4] 95.9% | [5] 104% | [6] 106% | [7] 99.6% | [8] 102% | [20] 97.2% | [11] 103% | [12] 107% | [13] 98.4% | [14] 110% | [15] 105% | [19] 112% | [16] 109% | [17] 101%

CN(C)c1ccc([N+](=O)[O-])c([N+](=O)[O-])c1
-35% (active) and 87.6% (inactive): [7]
inactive: [1] 90% and 103% | [2] 96% and 96.2% | [3] 105% and 97.7% | [4] 117% and 84.7% | [5] 135% and 114% | [6] 98.1% and 106% | [8] 109% | [9] 80.9% and 94.2% | [18] 107% and 100% | [10] 78.3% | [11] 106% and 103% | [12] 104% and 96.3% | [13] 113% and 101% | [14] 101% | [15] 108% and 112% | [19] 112% and 107% | [16] 119% and 125% | [17] 96.4% and 103%

C=CC[PH+](c1ccccc1)c1ccccc1.C=CC[PH+](c1ccccc1)c1ccccc1.[Pt+2].[S-]c1nc2ccccc2[nH]1.[S-]c1nc2ccccc2[nH]1
active: [1] -72.9% | [3] -4.98% | [5] -12.2% | [8] -16.1% | [9] 6.12% | [18] 0.306% | [10] 4.38% | [11] -19.1% | [12] 2.64% | [13] -3.98% | [14] 4.93% | [15] 8.34% | [19] -23.4% | [16] -23.3% | [17] -16.6%
inactive: [2] 33% | [4] 35.2% | [6] 42.3% | [7] 25%

CCC1(CCSC#N)C(=O)NC(=O)NC1=O
inactive: [1] 109% | [2] 93.2% | [3] 104% | [4] 87% | [5] 86.5% | [6] 106% | [7] 98.7% | [8] 90.9% | [9] 103% | [18] 85.1% | [10] 88.8% | [11] 106% | [12] 102% | [13] 109% | [14] 91.4% | [15] 98.4% | [19] 104% | [16] 105% | [17] 106%
